37 compounds from PubChem BioAssay (NCATS) can be followed below.

“And” between values parts separate entries of the source, which are not always exact repeats. Equal values may be shown once. Inconclusive results are not listed. The source made the active and inactive calls. Calls follow the shape of the dose curve; as a rule, active = well fitted curve in either direction with a large enough effect (not every such curve was filed as active); inconclusive = small, poorly fitted or top-dose-only effect, or another doubt; inactive = flat fitted curve, though single readings scatter. Residues, ends and D or L forms follow the SMILES beside them. *: point of attachment. Cbz = O=C(OCc1ccccc1)*
% is scaled to controls: 0 for no effect and ±100 for the full control effect.

The nature of the first assay: AP1 Signaling Pathway (AID 357).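 Also: ME-180 reporter cells stimulated with EGF at its EC50 level.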 The following applies: ME-180 AP-1-bla reporter, EGF-induced, beta-lactamase ratio, 5 h; at 17.2 µM (top of the series). The source says:
NCGC Assay Overview: Activator protein-1 (AP-1), a transcription factor, plays an important role in tumor genesis by regulating genes involved in cell proliferation, differentiation, apoptosis, and angiogenesis. AP-1 activity is induced by a complex network of signaling pathways that involves extracellular signals, such as growth factors. The AP-1 protein complex formed from c-Fos and c-Jun binding to the AP-1 response element results in transcriptional activation of genes containing such elements within their promoter. Low molecular weight molecules have been discovered and developed to modulate various components of these signaling pathways, for example, MAP kinase inhibitors. However, many points of pathway modulation remain untested due to the lack of chemical probes making this signaling locus of general interest. Using a beta-lactamase reporter-gene under control of the AP-1 response element, a cell-based assay [CellSensor(TM) AP-1-bla ME-180 developed by Invitrogen Corp.] was used to measure EGF-induced signaling. Library compounds were measured for their ability to modulate positively or negatively the action of EC50 EGF on reporter gene activity. Compounds were screened in a titration series in 1536-well format. Positive and negative modulators were identified based on the AC50 values derived from the screening data.
NCGC Assay Protocol Summary: 2500 cells/5uL in Opti-MEM medium containing 0.5% dialyzed FBS, 0.1 mM NEAA, 1 mM sodium pyruvate and 10 mM HEPES was dispensed into 1536-well plates and cells were cultured at 37 degrees Celsius overnight. […] After centrifugation at 1000 rpm for 2 seconds the plates were incubated at 37 degrees Celsius for 5 hours. 1 uL of CCF4-dye mixture was added to each well. After incubated at room temperature for 2.5 hours the plates were measured on an EnVision plate reader at Excitation 405nm, Emission1=460nm and Emission 2=530nm. The %Activity was determined from the ratio of 460nm/530nm.
As for `O=C(O)c1cc2cc(F)ccc2[nH]1`, the activity change, negative = inhibition is 14.4% (inactive).

Turning to `COc1ccc(-c2ccc(N)[n+](CCCC(=O)O)n2)cc1`, the activity change, negative = inhibition was -6.26% (inactive).

For the compound `O=[N+]([O-])c1cccc2cn[nH]c12`, the activity change, negative = inhibition is -15.6% (inactive).

Still in this assay, the particulars now being: ME-180 AP-1-bla reporter, EGF-induced, beta-lactamase ratio, 5 h; at 38 µM (top of the series).
With `O=C(O)c1cc2cc(F)ccc2[nH]1`, the activity change, negative = inhibition is 0.264% (inactive).

`COc1ccc(-c2ccc(N)[n+](CCCC(=O)O)n2)cc1`: the activity change, negative = inhibition is -9.04% (inactive).

Take `O=[N+]([O-])c1cccc2cn[nH]c12`: the activity change, negative = inhibition was 0.682% (inactive).

The assay is the same for the next values; noted with them: ME-180 (cervical carcinoma) AP-1-bla reporter, EGF-induced, beta-lactamase ratio, 5 h; at 38 µM (top of the series) unless noted.
With `CC(=O)NNC(=O)N1Cc2ccccc2Oc2ccc(Cl)cc21`, the activity change, negative = inhibition is -8.52% (inactive).

For `CC(=O)N[C@@H](Cc1c[nH]c2ccccc12)C(=O)OCc1cc(C(F)(F)F)cc(C(F)(F)F)c1`, the activity change, negative = inhibition was 10.1% (inactive).

`O=C(O)c1ccccc1Nc1ccccc1`: the activity change, negative = inhibition is 4.51% (inactive).

As to `Nc1ccc(N2C(=O)c3ccccc3C2=O)c(Cl)c1`, the activity change, negative = inhibition was -5.66% (inactive).

Consider `CNC(=O)c1cc2c(cn1)[nH]c1ccccc12`, for which the activity change, negative = inhibition was 0.843% (inactive).

For the compound `O=C1Cc2c([nH]c3ccc(Br)cc23)-c2ccccc2N1`, the activity change, negative = inhibition was -104% (active).

On to `O=c1[nH]c2ccccc2c2ccccc12`, for which the activity change, negative = inhibition is -9.69% (inactive).

In the case of `O=C(O)C1=CCCN(CCON=C(c2ccccc2)c2ccccc2)C1`, the activity change, negative = inhibition was 5.02% (inactive).

As for `CC(C)Cn1c(=O)n(C)c(=O)c2[nH]cnc21`, the activity change, negative = inhibition is 0.858% (inactive).

On to `O=C(c1ccc2c(c1)OCCO2)N1CCCCC1`, for which the activity change, negative = inhibition is 1.86% (inactive).

For the compound `C[C@H](NC(=O)/C(C#N)=C/c1ccc(O)c(O)c1)c1ccccc1`, the activity change, negative = inhibition was -18.9% (inactive) and -19.7% (inactive).

`Nc1nc2[nH]c(=O)cnc2c(=O)[nH]1`: the activity change, negative = inhibition is 6.93% (inactive).

`c1ccc(CN2CCC3(CCCc4ccccc43)CC2)cc1`: the activity change, negative = inhibition is 11.9% (inactive).

As for `O=c1[nH]c(=S)[nH]c(-c2ccccc2)c1Cc1c(O)ccc2ccccc12`, the activity change, negative = inhibition is -11.2% [at 7.69 µM] (inactive).

`NC(N)=NC(N)=Nc1ccccc1`: the activity change, negative = inhibition is -6.28% (inactive).

In the case of `CN[C@H](CC(=O)O)C(=O)O`, the activity change, negative = inhibition is -0.55% (inactive).

On to `COCc1nc2c([nH]1)c(=O)n(C)c(=O)n2CC(C)C`, for which the activity change, negative = inhibition is 1.03% (inactive).

`CC(N)=O`: the activity change, negative = inhibition was 9.17% (inactive).

For the compound `C[N+](C)(C)CC=O`, the activity change, negative = inhibition was 3.33% (inactive).

For `O=C(O)Cc1ccc(O)c(O)c1`, the activity change, negative = inhibition is -7.22% (inactive).

Consider `COc1ccc(NC(=O)c2ccc(-c3ccc(-c4noc(C)n4)cc3C)cc2)cc1N1CCN(C)CC1`, for which the activity change, negative = inhibition was -2.61% (inactive).

For `C=CCn1c(=O)c2c(nc(-c3ccc(S(=O)(=O)O)cc3)n2C)n(C)c1=O`, the activity change, negative = inhibition is 7.93% (inactive).

Take `N[C@@H](Cc1ccc(O)c(I)c1)C(=O)O`: the activity change, negative = inhibition was 9.71% [at 17.2 µM] (inactive).

`CC(C)[C@H](NC(=O)OCc1ccccc1)C(=O)N[C@H](C=O)Cc1ccccc1` (Cbz-Val-Phe-aldehyde): the activity change, negative = inhibition was -8.71% (inactive).

With `Cc1ccc2c(c1)C(N1CCN(C)CC1)=Nc1cccnc1N2`, the activity change, negative = inhibition is 22.6% (inactive).

Regarding `N=C(N)c1ccc(OCCCCCOc2ccc(C(=N)N)cc2)cc1` (tested in a mixture with another compound), the activity change, negative = inhibition is 5.08% (inactive).

Regarding `CN(C)CCC(c1ccc(Br)cc1)c1ccccn1` (stereo not given), the activity change, negative = inhibition is 14% [at 17.2 µM] (inactive).

Regarding `C#CCn1c(=O)c2c(ncn2C)n(C)c1=O`, the activity change, negative = inhibition was 8.56% (inactive).

For the compound `Cn1c(=O)c2[nH]c(C3CCCC3)nc2n(C)c1=O`, the activity change, negative = inhibition is 0.66% (inactive).

On to `NCCS(=O)O`, for which the activity change, negative = inhibition was 7.28% (inactive).

In the case of `COc1ccc(CCN(C)CCc2ccc(OC)c(OC)c2)cc1OC`, the activity change, negative = inhibition was 10.7% (inactive).

For `O=S(=O)(c1cccc2c(Cl)cccc12)N1CCCNCC1`, the activity change, negative = inhibition is -0.881% (inactive).

Regarding `Nc1ccc2c3c(cccc13)C(=O)NC2=O`, the activity change, negative = inhibition was -5.58% (inactive).

As for `NC(=Nc1ccccc1)NC(=O)c1nc(Cl)c(N)nc1N`, the activity change, negative = inhibition was -5.68% (inactive).
